# Rab9 promoter act: activators of Rab9 promoter. Huh7 Rab9 promoter-luciferase reporter, luminescence, 24 h. Potency, µM (titrated, usually from 9.22 µM), inactives show at the top dose activation, negative = inhibition, hits mostly activators. 320,000 tested, 2.8% active; note: % of control where 0% means no effect; nearly all actives have a fitted effect of over 60% in size
#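 Huh7 cells stably carrying Rab9 promoter–luciferase reporter, plated 1500 cells/well, compound added after 2 h and incubated 24 h at 37 °C; luciferase luminescence then read after 10 min with detection reagent.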
# FLuc counter: inhibits or activates purified firefly luciferase, miR-21 counter-screen; P08659; Potency, µM (top dose mostly 57.5 µM), without a hit: at the top dose activity change, negative = inhibition, hits mostly inhibitors; purified FLuc, Km substrates, luminescence inhibition; 360,000 tested, 6.9% active;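 note: plate controls were vehicle for no effect and reference inhibitor for full effect; nearly all actives have a fitted effect of over 55% in size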
# Target sequence (P08659 whole entry, looked up): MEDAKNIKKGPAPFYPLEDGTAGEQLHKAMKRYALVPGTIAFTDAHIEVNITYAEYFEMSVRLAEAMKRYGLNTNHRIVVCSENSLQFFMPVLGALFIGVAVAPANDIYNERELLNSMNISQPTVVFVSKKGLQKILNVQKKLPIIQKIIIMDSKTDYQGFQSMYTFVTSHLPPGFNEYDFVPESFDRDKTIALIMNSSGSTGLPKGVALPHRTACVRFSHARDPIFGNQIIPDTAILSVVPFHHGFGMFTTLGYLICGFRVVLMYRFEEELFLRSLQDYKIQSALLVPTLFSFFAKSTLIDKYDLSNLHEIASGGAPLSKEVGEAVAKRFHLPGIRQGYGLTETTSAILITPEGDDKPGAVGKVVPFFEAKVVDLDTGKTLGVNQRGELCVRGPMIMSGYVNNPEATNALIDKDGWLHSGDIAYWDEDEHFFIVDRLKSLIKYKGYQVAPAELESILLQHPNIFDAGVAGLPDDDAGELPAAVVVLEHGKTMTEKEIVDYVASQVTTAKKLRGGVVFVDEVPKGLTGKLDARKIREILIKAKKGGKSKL
#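 Biochemical qHTS of compounds, final roughly 60 µM downward over six points, against 10 nM purified firefly luciferase using Km concentrations of substrates (10 uM D-luciferin, 10 uM ATP) in Tris acetate pH 7.5 buffer; luminescence output.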
# NPC1 prom act: NPC1 promoter activation | Huh7 NPC1 promoter luciferase reporter, 24 h | Potency, µM (series often up to 9.22 µM), without a hit: top-dose activation, most hits filed as activators | 320,000 tested, 2.4% active | AID 485313; note: % of control where 0% means no effect; nearly all actives have a fitted effect of over 60% in size
#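 Luminescence from an NPC1 promoter-driven luciferase reporter in stably transfected Huh7 cells was measured after 24 h compound treatment at 37 °C, followed by 10 min ambient incubation with luciferase detection reagent.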
# ELG1 genotox: induces genotoxicity in HEK293T cells with luciferase-tagged ELG1. Potency, µM (highest dose often 46 µM), without a hit: at the top dose activity change, positive = activation, most hits filed as activators. 330,000 tested, 1.3% active. HEK293T ELG1-luciferase reporter, luminescence, 16 h. AID 504466; note: % of control where 0% means no effect; nearly all actives have a fitted effect of over 60% in size
#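 Genotoxic stress is detected as increased luminescence from luciferase-tagged ELG1 in HEK293T cells, measured with ONE-Glo after a 16 hr treatment at 37 °C.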
# Luc counter: blocks Kinase-Glo luciferase, a counter-screen artifact | 200,000 tested, 0.28% active | Kinase-Glo luciferase, ATP luminescence, 8 min | Potency, µM (top dose mostly 38.3 µM), for the others: top-dose activity change, negative = inhibition, most hits filed as inhibitors | AID 1379; note: % is set by controls: 0 for no effect and ±100 for the full control effect; nearly all actives have a fitted effect of over 60% in size
#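 Compounds were added to a substrate mix at pH 7.2 (50 mM imidazole, 10 uM ATP, within the enzyme's linear range), followed by Kinase-Glo detection reagent; luminescence was measured after 8 minutes at ambient temperature.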
# SMN2 splice enh: SMN2 splice variant enhancement; HEK293 SMN2-luciferase splicing reporter, luminescence, 30-36 h; AID 1458; Potency, µM (top dose mostly 46.1 µM), inactives show at the top dose activity change, positive = activation, actives largely listed as activators; 210,000 tested, 2.8% active; note: % of control where 0% means no effect; nearly all actives have a fitted effect of over 55% in size
#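 HEK293 cells carry an SMN2 minigene-luciferase reporter in which exon 7 inclusion puts luciferase in frame. Cells were seeded at 2000 cells/well, attached for 10-12 hours, then exposed to compounds for 30-36 hours at 37C before ONE-Glo luminescence.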
# An asterisk follows results filed as active; ? = inconclusive; . = no result shown; [ ] = another dose, or the depositor's remark. A selection: hits, their analogues and other compounds. The true share with any hit is near 7.5%. Calls come from the whole dose curve; as a rule, active = well fitted curve in the direction sought with a large enough effect; inconclusive = small, poorly fitted or top-dose-only effect, or another doubt; inactive = no such curve, though single readings can be large; an effect the other way counts as inactive or inconclusive. Potency is the fitted concentration of half-maximal effect.
SMILES,Rab9 promoter act,FLuc counter,NPC1 prom act,ELG1 genotox,Luc counter,SMN2 splice enh
O=C1CCc2cc(NS(=O)(=O)c3ccc(F)cc3)cc3c2N1CC3,-1%,2%,-3%,?,.,.
Cc1c(C(=O)Nc2ccc(F)c(Cl)c2)sc2nc3n(c(=O)c12)CCC3,.,4%,.,.,.,.
CC(C)(C)c1ccc(C(=O)NC(=S)N2CCOCC2)cc1,2.2µM*,9.5µM*,2.2µM*,8.2µM*,.,.
O=C(Cc1ccc(Br)cc1)N1CCc2ccccc2C1,?,17µM*,?,?,.,.
COc1ccc(/C=C/c2ccncc2)cc1,2.8µM*,12µM*,3.5µM*,?,-7%,?
CCc1ccc(NC(=O)C2C3C=CC(C4CC34)C2C(=O)O)cc1 (stereo unspecified),24%,2.1µM*,21%,8%,0%,?
C/C(=N\NC(=O)c1cccc(N/N=C(\C)c2ccncc2)c1)c1ccncc1,19%,?,6%,-5%,-3%,9%
Clc1c(Cl)c(Cl)c2n[nH]nc2c1Cl,-6%,-10%,-1%,-7%,.,.
Cc1cc(=O)[nH]c(N/N=C/c2ccccc2Cl)n1,19%,-12%,15%,5%,.,.
Fc1ccc(-c2csc(-c3ccncc3)n2)cc1,17%,?,23%,-8%,1%,-9%
O=C(CSc1nccc(=O)[nH]1)c1cc2ccccc2o1,4%,15µM*,-4%,10%,.,.
CN(C1CCCCC1)S(=O)(=O)c1ccc(-c2ccccn2)s1,-5%,-1%,-3%,-3%,.,.
Cc1sc(-n2c(C)cc(/C=N/n3cnnc3)c2C)c(C#N)c1C,-5%,?,-6%,2%,.,.
CCCOc1ccc(C2C(=O)N(C3CCC(C)CC3)CC(=O)N2Cc2cccc(OC)c2)cc1OC (stereo unspecified),.,-2%,.,.,.,.
Cc1ccc(-n2nc(C)c3c(C)cc(=O)n(CC(=O)NC(C)c4ccccc4)c32)cc1 (stereo unspecified),.,-1%,.,.,.,.
COc1ccc(CCNC(=O)c2ccc3ccccc3n2)cc1,22%,?,6%,18µM*,.,.
c1ccc([C@H]2CN3C(=N2)Sc2ccccc23)cc1,2%,0.48µM*,?,?,.,.
O=C(CCCCCN1C(=O)c2ccccc2C1=O)Nc1ccc2c(c1)OCCO2,-1%,?,7%,0%,-2%,2%
C(=N\Nc1nc(-c2ccccc2)cs1)/c1cccs1,?,5.4µM*,21%,16µM*,-4%,7.9µM*
COc1ccc(-c2csc(NC(=O)COC(=O)C3=COCCO3)n2)cc1,4µM*,2%,3.5µM*,15%,-3%,14µM*
Cc1cc(C)c2c(=O)n(CC(=O)Nc3ccc(Br)c(C)c3)sc2n1,0%,8.5µM*,1%,0%,.,.
Cc1ccccc1/C=N/Nc1nc2ccccc2c(=O)n1O,7%,15µM*,13%,17%,.,.
Clc1ccccc1OCCCOc1cccc2cccnc12,?,7.6µM*,?,?,.,.
O=C(CSc1nnc(-c2ccc(O)cc2)o1)Nc1cccc(O)c1,-1%,?,13%,?,.,.
Nc1cc(S(=O)(=O)O)cc2ccc(S(=O)(=O)O)cc12,.,.,.,.,-1%[7.66 µM],1%[9.22 µM]
SMILES,Rab9 promoter act,FLuc counter,NPC1 prom act,ELG1 genotox,Luc counter,SMN2 splice enh
Cc1ccc(NC(=O)c2ccc(CSc3nnc(C)s3)cc2)cc1,1.6µM*,1.5µM*,1.1µM*,11%,-5%,?
COC(=O)CNC(=O)CSc1ccccn1,-6%,-4%,0%,0%,.,.
Cc1ccc(-c2csc(NC(=O)c3ccc(F)cc3)c2C(=O)O)cc1,4µM*,12µM*,?,-6%,.,.
CSc1cccc(NC(=O)/C=C/c2ccccc2)c1,2.2µM*,4.8µM*,3.2µM*,13%,-2%,?
Cc1nn(C)c(C)c1S(=O)(=O)N(CC(=O)N1CCN(c2ccccc2)CC1)c1ccc(C(C)C)cc1,.,-7%,.,.,.,-1%
COc1ccccc1/C=C/C(=O)Nc1cccnc1Cl,29%,27µM*,?,18%,.,.
COc1ccc(N=C2S/C(=C\c3cc(C)n(C)c3C)C(=O)N2C)cc1,0%,0%,-4%,10%,-2%,-14%
C#CCSc1nc(-c2cccs2)ccc1C#N,-2%,1%,1%,0%,-1%,16%
CC(=O)c1ccc(OCCCC(=O)Nc2ccc3c(c2)OCCO3)cc1,9%,-2%,1%,16%,.,.
Cc1ccc(N=Nc2ccc(O)c3ncccc23)cc1C,-9%,11µM*,-18%,10%,-9%,.
CC(NC(=O)c1ccccc1)C(=O)OCC(=O)c1ccc(Br)cc1 (stereo unspecified),17%,-10%,-2%,6%,.,.
CSc1nnc2ccc(-c3cccs3)nn12,-5%,-3%,-4%,2%,1%,13%
COc1ccc(CNc2nc(-c3ccccc3OC)nc3ccccc23)c(OC)c1,.,.,.,.,0%,-43%
Nc1ccc(O)c2c(=O)cc(-c3ccccc3Cl)oc12,2.8µM*,2.7µM*,2.8µM*,?,-3%[39.9 µM],11µM*
Cc1ccnc(NC(=O)/C=C/c2ccccc2Cl)c1,1.1µM*,0.6µM*,0.71µM*,?,-27%,1.3µM*
COC(=O)C(CC(=O)c1cccc(OC)c1)c1ccc(F)cc1 (stereo unspecified),-8%,0%,-4%,-5%,1%,1%
O=C(Nc1ccc(Cl)c(Cl)c1)Nc1nccs1,14%,13µM*,-18%,-1%,.,.
CCOc1ccc2nc(SCC)[nH]c2c1,?,19µM*,?,16%,-6%,4%
COc1ccc(OC)c(CNc2ncnc3onc(C)c23)c1,.,-6%,.,.,.,.
O=C(COC(=O)c1cccnc1Cl)c1ccc(F)cc1,1%,3µM*,2%,7%,-15%,14%
COc1ccccc1C(=O)N/C(=C\c1ccc(Br)cc1)C(=O)N1CCCC1,-3%,0%,-4%,-3%,.,.
Cc1ccccc1-c1cc(Nc2ccc(F)cc2)ncn1,.,.,.,.,2%,15%
CN(CC(=O)Nc1ccccc1Br)C(=O)c1cc2c(s1)CCCCC2,29%,11µM*,26%,?,.,.
COc1ccc(C(=O)Nc2nc3c(s2)CCc2cc(OC)ccc2-3)cc1,.,7.6µM*,.,.,.,-38%
O=C1NC(=O)/C(=C/c2ccc3c(c2)OC(F)(F)O3)S1,?,.,8.2µM*,.,.,.
CCOC(=O)c1cccc(NC(=O)C2CCCN(S(=O)(=O)c3cc(Br)cc4c3N(C(=O)CC)CC4)C2)c1 (stereo unspecified),.,-6%,.,.,.,-14%
Cc1cccc2[nH]c(SCC(=O)N3CCOCC3)nc12,27%,-10%,5%,6%,0%,12%

# Screening results: PubChem, National Center for Advancing Translational Sciences (NCATS)
